From PubChem BioAssay AID652040 (Broad Institute, 2013) come the findings set out here.

Measured potencies and affinities stand elsewhere. Activity calls are given as the source filed them.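 How the source made its calls: active means falling luciferase signal whose fitted half-maximal concentration is at most twice the top tested dose; inconclusive means flat inhibition between 30 and 70% or a poor curve fit; inactive means the rest.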

This assay in a line: off-target signal loss in HeLa-CEM21 co-culture – HeLa F-luc CTL cells, cherry-picked, counter-screen for HIV-1 Env fusion inhibitor project, dose response (AID 652040).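 Further: more negative values mean stronger loss of luciferase signal.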 Conditions: HeLa-F-luc CTL cells with CEM21, firefly luciferase counterscreen; series mostly up to 35 µM. A general note: The purpose of a counterscreen is to sort out artefacts and off-target activity.
With `COc1cc(-c2cc(OC)c(O)c(OC)c2)cc(OC)c1O`, the outcome was inactive.
For the compound `CCOC(=O)[C@@H]1[C@H]2COc3cc(OC)ccc3[C@H]2N2C(=O)N(c3cccc(F)c3)C(=O)[C@@]12C`, the outcome was inactive.
Then `O=C(CN1CCN(Cc2ccc(Cl)cc2)C1=O)NCCCN1CCN(c2ccc(F)cc2)CC1`, with “inactive”; and `O=C(COC(=O)c1ncc(Cl)c(Cl)c1Cl)NCc1cccs1`, with “inactive”.
Regarding `CC(C)(C)OC(=O)N1CCc2onc(-c3ccc(Br)cc3)c2C1=O`, the compound was called inactive.
Then `O=C(Cc1ccc(Cl)cc1Cl)Nc1ccncc1`, with “inactive”; and `O=C(c1ccc(Cl)s1)N1CCN(c2nc3ccccc3s2)CC1`, with “inactive”.
With `Cc1ccc(C(=O)NCc2ccccn2)cc1S(=O)(=O)N1CCCCC1`, the call was inactive.
Regarding `Cc1cc(C(=O)NC2CCCc3c2cnn3-c2ccc(C(C)(C)C)cc2)nn1C` (stereo not given), the compound was classed as inactive.
Consider `CN(C(=O)c1cccc(NC(=O)Cc2cccc(NC(=O)C3CCCN(C(=O)C4CCC4)C3)c2)c1)C1CCC1` (stereo not given), for which the compound was called inactive.
In the case of `COc1ccc(Nc2ncc(C(=O)N3CCN(c4ccc(F)cc4)CC3)c3ccccc23)cc1`, the outcome was inactive.
Then `Cc1ccc(OCCN2CCN(c3ncnc4sc(C)c(C)c34)CC2)cc1`, with “inactive”; and `O=S(=O)(NCCc1csc(-c2cccnc2)n1)c1ccc(Cl)s1`, with “inactive”.
With `CCOC(=O)[C@@H]1[C@H]2COc3cc(OC)ccc3[C@H]2N2C(=O)N(c3ccc(C(F)(F)F)cc3)C(=O)[C@]12C`, the outcome was inactive.
Turning to `Clc1ccc(-c2noc(CSc3nnc(-c4ccncc4)n3-c3ccccc3)n2)cc1`, the call was inactive.
For the compound `CCN(CC)CCN(C(=O)c1cc(Cl)sc1Cl)c1nc2cc3c(cc2s1)OCO3`, the result was inactive.
Consider `C[C@@H]1CN([C@H](C)CO)C(=O)c2cccc(NC(=O)c3ccncc3)c2O[C@@H]1CN(C)Cc1ccc(C(=O)O)cc1`, for which the call was inactive.
Regarding `O=C(Nc1ccc(CN2CCOCC2)cc1)c1ccc(-c2cccc(Cl)c2)o1`, the outcome was inactive.
Turning to `COc1ccccc1N/C(N)=N/c1nc(CSc2ccc(C)cc2)cc(=O)[nH]1`, the compound was classed as inactive.
Regarding `CCOc1ccc(C(=O)C2CCN(CC(=O)Nc3ccccc3N3CCOCC3)CC2)cc1`, the result was inactive.
Take `CCc1nc2ccccc2c(C(=O)OCC(=O)Nc2cccc(S(=O)(=O)N3CCOCC3)c2)c1C`: the result was inactive.
With `CCOC(=O)[C@]12CCC=C1N(Cc1ccc3c(c1)OCO3)C(=O)[C@H](CC(=O)NCC13CC4CC(CC(C4)C1)C3)C2`, the compound was called inactive.
Regarding `CCc1cc2c(NCc3ccco3)ncnc2s1`, the call was inactive.
As to `O=C(COC(=O)c1cccc(S(=O)(=O)N2CCOCC2)c1)NCc1ccccc1`, the compound was called inactive.
For `CC1CCC(C(C)C)C(OC(=O)Cn2c(-c3ccccc3)[n+](C)c3ccccc32)C1` (stereo not given), the call was inactive.
Under `C[C@H]1NC(=O)[C@@]2(C)[C@H](c3ccccc3)[C@H]3COc4ccccc4[C@@H]3N2C1=O` stands “inactive”; under `COc1ccc(N2CCN(C(=O)C3CCC(Cn4c(=S)[nH]c5ccccc5c4=O)CC3)CC2)cc1` (stereo not given), “inactive”.
Turning to `Nc1nonc1C(=O)NCCNCc1cc(Br)ccc1OCc1ccccc1F`, the outcome was inactive.
On to `O=C(c1cccc(S(=O)(=O)N2CCN(c3ccccc3)CC2)c1)N1CCCC(C(F)(F)F)C1` (stereo not given), for which the outcome was inactive.
Consider `C=CC[n+]1c(-c2ccc(OC)c(OC)c2)csc1NNC(=O)Nc1ccccc1`, for which the call was inactive.
`CC1(C)N=C(N)N=C(N)N1CCCCc1ccccc1`: the compound was classed as inactive.
`COC(=O)[C@@]12CCCN1[C@H](c1ccc(-c3ccc(F)cc3)c(OC)c1)[C@H]1C(=O)N(C)C(=O)[C@H]12`: the call was inactive.
On to `CC(NNC(=S)N1CCCCCC1)c1ccc2ccccc2n1` (stereo not given), for which the outcome was inactive.
As for `O=C(COC(=O)c1cc(S(=O)(=O)N2CCOCC2)ccc1O)NCc1ccc2c(c1)OCO2`, the outcome was inactive.
In the case of `CCc1nnc(NC(=O)[C@@H](NC(=O)c2cccc(S(=O)(=O)N(CC)CC)c2)C(C)C)s1`, the compound was classed as inactive.
On to `CCc1ccc(-c2nc(CN3CCC(C(=O)NCCc4ccc(OC)c(OC)c4)CC3)c(C)o2)cc1`, for which the compound was called inactive.
For `CCOc1ccc(NC2c3ccccc3C(=O)N2Cc2ccco2)cc1` (stereo not given), the result was inactive.
For the compound `CC(C)n1c(NCCc2ccccc2)nc2c1c(=O)n(C)c(=O)n2C`, the call was inactive.
As to `Cc1ccc(NC(=O)c2ccc(OCC3CCCO3)cc2)cc1Cl` (stereo not given), the compound was classed as inactive.
In the case of `CN1C(=O)C2(c3ccccc31)N(C)CC(c1ccccc1)C21SC(=S)N(Cc2ccco2)C1=O` (stereo not given), the result was inactive.
